Screening data as filed in PubChem BioAssay.
This is a sample that favours compounds with a hit; in the whole collection about 21% have one here.
Pf growth 96h = P. falciparum growth inhibition at 96 hours | P. falciparum luciferase reporter growth, 96 h | Potency, µM (top dose mostly 28.7 µM), inactives show at the highest dose activity change, negative = inhibition, actives largely listed as inhibitors | 320,000 compounds, 6.9% hits; note: potency is the fitted concentration of half-maximal effect; % is set by controls: 0 for no effect and ±100 for the full control effect
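Plates of compound plus infected erythrocytes (2% hematocrit, 0.05% parasitemia final) incubate 96 hours, 37 C, 5% CO2. Detection reagent added; reduced luminescence from the parasites' luciferase reporter flags inhibition.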
NS1 function inh = blocks influenza NS1 protein function; Potency, µM (top dose mostly 46.1 µM), for inactives: top-dose activity, positive = more growth; 270,000 compounds, 0.4% hits; calls by dose curve; note: potency is the fitted concentration of half-maximal effect; actives are rising curves; nearly all actives have a fitted effect of over 50% in size
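Growth recovery, yeast-based: influenza A NS1 expressed in S. cerevisiae causes slow growth, and suppressors are detected by OD600. The parent strain without NS1 is used as positive control.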
SARS PLpro yeast = blocks SARS-CoV papain-like protease in a yeast assay; 330,000 compounds, 0.19% hits; AID 485353; Potency, µM (highest dose often 32.9 µM), for inactives: at the highest dose activity, positive = growth rescue, actives largely listed as activators; S. cerevisiae expressing SARS-CoV PLpro, growth rescue; calls by dose curve; note: potency is the fitted concentration of half-maximal effect; 0% is about no effect; nearly all actives have a fitted effect of over 55% in size
CHX counter = counter-screen hit for Shiga toxin inhibitors, cycloheximide; cell reporter, cycloheximide protein synthesis inhibition counterscreen; max response, %; 300,000 compounds, 12% hits; AID 2314; in the data active = max response mostly above about 13%, no sharp cut-off; inactive = mostly below about 14%; note: read at 38.3 µM for the half of the compounds with a filed dose; 0% is about no effect
Shiga inhibitor = blocks Shiga toxin action in Vero cells. 290,000 compounds, 9.2% hits. inhibition, % at 38.7 µM. Vero cells, Shiga toxin protein synthesis inhibition reporter; in the data active = inhibition mostly above about 28%, no sharp cut-off; inactive = mostly below about 43%; note: 0% is about no effect
Pf growth 48h = P. falciparum growth inhibition at 48 hours (one generation) | P. falciparum luciferase growth in erythrocytes, 48 h | Potency, µM (doses to about 28.7 µM), inactives show at the top dose activity change, negative = inhibition, usual class: inhibitors | 310,000 compounds, 5.9% hits | AID 504832; note: potency is the fitted concentration of half-maximal effect; % is set by controls: 0 for no effect and ±100 for the full control effect
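Luciferase-expressing P. falciparum in infected erythrocytes (2% hematocrit, 0.1% parasitemia final) in RPMI 1640/0.5% Albumax were exposed to compound for 48 hours at 37 C, 5% CO2; growth read as luminescence.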
* = called active by the depositor; i = inactive; ? = inconclusive; . = no result shown. Unless noted, calls come from the whole dose curve; as a rule, active = well fitted inhibition curve with a large enough effect; inconclusive = small, poorly fitted or top-dose-only effect, or another doubt; inactive = no such curve, though single readings can be large or run the other way.

SMILES | Pf growth 96h | NS1 function inh | SARS PLpro yeast | CHX counter | Shiga inhibitor | Pf growth 48h
CN1C(N)=NC(=O)/C1=C/c1ccc(OC(F)(F)F)cc1 | 18% | . | 5% | 33* | 41* | -9%
Cc1cc(Cl)ccc1OCC(=O)NCC(=O)N/N=C/c1ccco1 | 29% | 6% | 0% | 4 | 29 | 0%
Cc1ccc2c3c1C1(C(=O)N3C(C)(C)CC2C)C(C#N)=C(N)Oc2cc(O)ccc21 (stereo not given) | i | -44% | 5% | -6 | 27 | -21%
Cc1cccc(-c2nsc(SCC(=O)NCc3ccco3)n2)c1 | -25% | -51% | -5% | 23* | 9 | 39%
COC(=O)c1ccc(-c2ccco2)n1Cc1nc(-c2ccc(OC)c(OC)c2)oc1C | . | 25% | -2% | 6 | 13 | 13µM*
CCC(C(=O)NCC1CCCO1)N(Cc1ccccc1)C(=O)CNS(=O)(=O)c1ccccc1 (stereo not given) | 12% | 1% | 0% | 1 | -19 | -2%
O=C(CSc1nc2ncccc2[nH]1)NCc1ccccc1 | -1% | -6% | 1% | 16* | 6 | 0%
O=C(CCCN1C(=O)/C(=C\c2cccs2)SC1=S)NNC(=O)c1ccncc1 | 8% | 5% | 3% | -2 | -4 | 0%
C/C=N/NC(=O)c1cc(Br)ccc1O | 10% | -4% | -7% | 12 | 20 | 27%
CCN1CCN(Cc2ccc(NC(=O)c3cc(NC(=O)c4cc(-c5ccc(OC)cc5)n[nH]4)cc(OC)c3)cc2C(F)(F)F)CC1 | 0.093µM* | 18% | 1% | 2 | 18 | 0.12µM*
Cc1ccc(NC(=O)CNc2cccc(S(=O)(=O)N3CCCCC3)c2)cc1F | ? | . | 1% | . | . | ?
CCN1CCN(Cc2ccc(NC(=O)c3cc(NC(=O)c4ccc5n[nH]nc5c4)cc(OC)c3)cc2C(F)(F)F)CC1 | 2.3µM* | -12% | -1% | -3 | 13 | 4.1µM*
COc1cccc(NC(=O)Nc2ccc3c(c2)nnn3C)c1 | ? | 6% | 3% | 32* | 59* | 61%
CCOc1ccc(Cn2c(=O)oc3ccccc32)cc1 | ? | 8% | 1% | 2 | -3 | 58%
CN(C)S(=O)(=O)c1cc(NC(=O)COC(=O)c2nc(Cl)ccc2Cl)ccc1Cl | . | . | 1% | . | . | .
COc1cc(-c2n[nH]c(=S)n2-c2ccc(C)cc2)cc(OC)c1OC | 22% | 1% | -7% | 17* | 3 | -39%
COc1cccc(NC(=O)CSc2nnc(Cc3cccn3C)n2-c2ccc(F)cc2)c1 | 4.1µM* | 9% | -4% | 19* | 29* | ?
O=C(O)CCC(=O)Nc1ccc(Cc2ccc(NC(=O)CCC(=O)O)c(O)c2)cc1O | . | 9% | 6% | 0 | -12 | .
COc1ccc(N/C=C/C(=O)C(C)(C)C)cc1 | ? | 4% | -1% | 31* | 93* | 15%
CC1CCC2(CC1)NC(=O)N(CC(=O)Nc1ccc3c(c1)OCCO3)C2=O (stereo not given) | 181% | . | 0% | 41* | 71* | 120%
O=C(COC(=O)CCc1nc2ccccc2s1)Nc1ncc(Cl)cc1Cl | -19% | -18% | 0% | -2 | 13 | 8%
COc1ccc(C(=O)NC(=S)N(C)C2CCCCC2)cc1 | 12µM* | 4% | 9% | 36* | 50* | -11%
O=C(Nc1nnc(SCc2ccccc2F)s1)c1ccco1 | -16% | 2% | -28% | -5 | -7 | 12%
CCOc1ccc(CNC(=O)C(=O)c2cn(CC(=O)N3CCOCC3)c3ccccc23)cc1OC | -25% | -13% | 0% | 10* | 7 | 35%
COc1ccc2[nH]c3c(c2c1)CCN1C(=O)N([C@@H](C)C(=O)NCCc2ccc(F)cc2)C(=O)[C@]31C | 8.3µM* | -98% | -25% | 2 | 20 | -29%
SMILES | Pf growth 96h | NS1 function inh | SARS PLpro yeast | CHX counter | Shiga inhibitor | Pf growth 48h
O=C(Nc1cccc(S(=O)(=O)N2CCCC2)c1)c1cccc(OC(F)F)c1 | 9.3µM* | . | 4% | . | . | ?
C#CCn1c(S(=O)(=O)Cc2ccc(F)cc2)nc(-c2ccccc2)c1-c1ccccc1 | 8.3µM* | 26% | -10% | 1 | -6 | ?
COc1ccc(-c2noc(-c3ccoc3C)n2)cc1OC | 90% | 4% | 0% | -3 | -12 | -4%
CCC(C)Sc1nnc(CSc2nc(C)cc(C)n2)n1C (stereo not given) | 13µM* | . | 2% | 9 | 2 | ?
BrC(=C\c1ccccc1)/C=N/N1CCN(Cc2ccccc2)CC1 | 51% | -31% | -17% | 22* | 13 | -13%
COc1ccc(CNC(NC(=O)c2ccccc2)(C(F)(F)F)C(F)(F)F)cc1 | ? | 7% | -10% | 0 | -2 | 12µM*
CC1(C)CC(N=c2cc(-c3ccccc3)oc3ccc(Cl)cc23)CC(C)(C)N1 | ? | . | -5% | 10 | -14 | ?
COc1ccc(NC(=O)N2CCC(C(=O)c3ccc4c(c3)OCCO4)CC2)cc1 | 20% | -11% | -4% | 21* | 25 | ?
CCc1c2c(nc3ccc4c(c13)OCCO4)-c1nc3ccccc3c(=O)n1C2 | . | . | . | -8 | -1 | .
OC1c2cc(Br)ccc2N=C2CCCN21 (stereo not given) | 10µM* | -1% | 0% | -4 | -17 | 8.3µM*
Cn1c(=O)c(C(=O)NCC2CCCO2)c(O)c2ccccc21 (stereo not given) | 4% | -43% | -1% | 27* | 45 | ?
Cc1ccc(C(=O)NCc2ccc3c(c2)OCO3)cc1 | ? | 24% | 14% | 13* | 19 | -1%
COc1ccc(Cl)cc1S(=O)(=O)N1CCC(C(=O)NCc2ccco2)CC1 | -17% | 5% | 20% | 1 | -16 | ?
Cn1c2ccccc2c2cc([N+](=O)[O-])ccc21 | 12% | 2% | -1% | -2 | 26 | 20%
COc1cccc(N2CCN(C(=O)c3oc4ccccc4c3NC(=O)CCc3cc(OC)no3)CC2)c1 | ? | -5% | . | -1 | -9 | ?
COc1ccc2cc(-c3cc(C(=O)OCC(=O)NC4CCS(=O)(=O)C4)c4ccccc4n3)ccc2c1 (stereo not given) | 45% | -17% | -11% | 26* | 30 | 68%
CCOc1ccccc1NS(=O)(=O)c1ccc2c(c1)NC(=O)CCS2 | ? | 9% | -3% | 0 | -5 | -10%
Cc1cc(Oc2ccccc2F)nc(NCc2ccccc2)n1 | 35% | -10% | 12% | -2 | 16 | -4%
Cc1noc(C)c1COC(=O)c1cnc(Cl)c(Cl)c1 | 8% | 2% | -2% | 5 | -3 | -3%
CCOC(=O)c1nn(-c2ccc3ccccc3c2)cc1O | 119% | . | -3% | 39* | 108* | 120%
CC(NC(=O)c1ccco1)c1nc(-c2ccccc2)no1 (stereo not given) | 9% | 10% | 0% | 2 | -8 | 23%
Cc1ccc(C)c(S(=O)(=O)NC2CCSC2=O)c1 (stereo not given) | 19% | . | -9% | . | . | -27%
c1ccc(CNc2nc(NCc3ccccc3)c3ccccc3n2)cc1 | 0.74µM* | -5% | -1% | -7 | -20 | 1.2µM*
